Sampled rows, rich in hits. Any-hit rate of the full collection: about 3.5%.
GPR151 activ = activators of human GPR151, primary screen, cell-based, PathHunter beta-arrestin, luminescence | G-protein coupled receptor 151 (Homo sapiens), Q8TDV0 | PathHunter beta-arrestin GPR151 cells | activation, % at 11.2 µM | 1% of 650,000 active; in the data active = activation above about 4.9%;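 note: 0% = median of compound wells and 100% = cells with positive control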
Target sequence (Q8TDV0 whole entry, looked up): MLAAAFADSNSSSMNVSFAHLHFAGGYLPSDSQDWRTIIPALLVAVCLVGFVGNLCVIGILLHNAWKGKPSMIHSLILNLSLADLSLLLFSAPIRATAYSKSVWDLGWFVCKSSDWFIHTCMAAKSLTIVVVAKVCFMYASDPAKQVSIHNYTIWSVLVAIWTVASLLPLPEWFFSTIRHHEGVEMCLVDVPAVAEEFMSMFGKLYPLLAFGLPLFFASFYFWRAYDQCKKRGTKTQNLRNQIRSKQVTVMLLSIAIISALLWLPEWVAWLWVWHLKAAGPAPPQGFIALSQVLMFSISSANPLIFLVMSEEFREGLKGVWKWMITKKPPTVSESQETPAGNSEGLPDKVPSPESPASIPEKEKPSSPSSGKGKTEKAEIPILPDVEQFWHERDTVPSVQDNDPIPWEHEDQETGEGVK
TEAD-YAP block = TEAD-YAP interaction inhibition, primary screen, TEAD-YAP interaction inhibitor project, luminescence, HEK-TIYL cells. inhibition, % at 9.12 µM. 1.4% of 640,000 active. AID 1259422, 2018. TEAD-Gal4/YAP UAS-luciferase luminescence; in the data active = inhibition above about 32%;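 note: 0% = median of test compound wells and 100% = reference inhibitor wells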
FBW7 activator = FBW7 E3 ligase activators, primary screen, biochemical, AlphaScreen, human. 0.13% of 650,000 active. AlphaScreen FBW7–phospho-cyclin E peptide binding, activator screen. AID 1259310, 2017. normalized activity (activation), % at 26.1 µM; in the data active = normalized activity above about 1.9%;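 note: purified mutant Fbw7 with reduced substrate affinity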
MITF inh = MITF inhibitors, primary screen, biochemical, AlphaScreen, human | Microphthalmia-associated transcription factor (Homo sapiens), O75030 | AlphaScreen MITF homodimerization, bead proximity signal | inhibition, % at 2.6 µM | 0.91% of 650,000 active | AID 1259374, 2018; in the data active = inhibition above about 50%;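 note: 0% = vehicle wells with protein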
* = called active by the depositor.

SMILES | GPR151 activ | TEAD-YAP block | FBW7 activator | MITF inh
Fc1cc(-c2ccnc(Nc3ccc(-n4cnc(N5CCOCC5)n4)cc3)n2)cc(N2CCOCC2)c1 | -1 | 57* | 0 | -14
COc1ccc(OC)c(CN2CCc3nnc(C(C)NC(=O)c4ccco4)n3CC2)c1 (stereo not drawn) | 0 | 2 | 0 | -10
Cc1cnc(Nc2ccc3ncccc3c2)nc1Nc1ccc(N2CCOCC2)cc1 | 3 | 47* | 0 | 4
CCOc1cc([N+](=O)[O-])cc(/C=N/NC(=O)c2cc(C(C)(C)C)[nH]n2)c1O | 0 | 25 | 0 | 66*
Cc1ccnc(-c2ncn(-c3ccc(Nc4nccc(-c5cc(F)cc(N6CCOCC6)c5)n4)cc3)n2)c1 | 1 | 28 | 0 | -8
O=C(N/N=C/c1c[nH]c2ccccc12)c1cc(-c2ccccc2)n[nH]1 | 1 | 0 | 0 | -10
Cc1nc(C)n(-c2ccc(Nc3cc4cc(-c5cn[nH]c5)ccc4cn3)cc2)n1 | 0 | 85* | 0 | 11
COc1ccccc1N1CCN(C(=O)c2cc(Br)cc(Br)c2)CC1 | 1 | 58* | 0 | 15
Cc1cc(NCc2cccc(C(F)(F)F)c2)nc(-c2csc3ccccc23)n1 | 0 | -6 | 0 | 14
CCOc1ccc2c(c1)N(S(=O)(=O)c1ccc(NC(C)=O)cc1)C(C)(C)C=C2C | 0 | 73* | 0 | 6
CC(C)(C)C(=O)Oc1ccc2c(c1)O/C(=C\c1ccncc1)C2=O | 0 | 4 | 0 | 6
CN1C(=O)/C(=C2\SC(=S)N(CC(=O)O)C2=O)c2ccccc21 | 1 | -5 | 0 | 9
COC(=O)C1=C(C)NC(=S)NC1c1cc(C)ccc1C (stereo not drawn) | -2 | 8 | 0 | 14
O=C(c1cc(-c2cccs2)n(CC(=O)N2CCCc3ccccc32)n1)N1CCOCC1 | 0 | 51* | 0 | -5
COc1ccc(CCNc2ncnc3sc(C)cc23)cc1OC | 3 | 61* | 0 | -10
CN(C)S(=O)(=O)N1CCN(c2cc(-n3cccn3)ncn2)CC1 | -3 | -31 | 0 | 3
COC(=O)Cn1ncc2c3ccccc3n(Cc3ccc(F)cc3)c2c1=O | 1 | -3 | 0 | -20
CC(C)Oc1ccccc1/C=C1\SC(N2CCOCC2)=NC1=O | 1 | 39* | 0 | -1
Nc1ccc2nc(N)sc2c1 | -2 | 2 | 0 | 12
CC(=O)c1cc2c(cc1NC(=O)c1ccccc1)OCCO2 | 0 | 0 | 0 | 13
Cc1cccc(NC(=O)/C=C\C(=O)O)c1 | 0 | 2 | 0 | -2
CCN(CC)C(=O)C1CCCN(c2nc(NCc3nc4ccccc4[nH]3)c3ncn(-c4ccsc4)c3n2)C1 (stereo not drawn) | 1 | 85* | 0 | 3
CN(C)c1ccc(Nc2nc(NCC3CCCO3)c3ccccc3n2)cc1 (stereo not drawn) | 0 | 19 | -1 | 60*
CC(=O)N1CCc2c(sc(NC(=O)Cc3cccc4ccccc34)c2C(N)=O)C1 | 2 | -4 | 0 | 5
Cc1cc(N(C)C)nc(NCCNC(=O)C(C)(C)Oc2ccc(Cl)cc2)n1 | -2 | 32* | 1 | 9
SMILES | GPR151 activ | TEAD-YAP block | FBW7 activator | MITF inh
COc1ccc(-c2csc(N3N=C(C)C(N=Nc4ccc(C(N)=O)cc4)C3=O)n2)cc1 (stereo not drawn) | 0 | 0 | 0 | 0
CCS(=O)(=O)N1CCN(Cc2cc(OC)c(O)c(OC)c2)CC1 | 1 | 9 | 0 | 37
COc1ccc(-c2csc(NNC(C)=O)n2)cc1 | 0 | -5 | 0 | 5
O=C1CCCN1CCCNc1nc(Nc2ccccn2)nc2c1ncn2-c1ccsc1 | 2 | 53* | 0 | -12
CCn1nc(C)cc1C(=O)Nc1nc(-c2ccc(C(C)C)cc2)cs1 | 2 | 38* | 0 | 7
COCCO[C@H]1[C@H](NC(=O)C(C)C)c2ccccc2C12CCN(C(=O)C1CCCC1)CC2 | -1 | 7 | 0 | -4
N#CC(C1=NS(=O)(=O)c2ccccc21)c1nc(C23CC4CC(CC(C4)C2)C3)cs1 (stereo not drawn) | 1 | 62* | 0 | -3
CCOC(=O)C1CCN(C(=O)c2nn(-c3ccccc3OC)c(=O)c3ccccc23)CC1 | -1 | 1 | 0 | -1
O=C(Cn1nnc(-c2ccccc2Cl)n1)Nc1ccccc1C(F)(F)F | 2 | -7 | 0 | -11
COc1cc(C(=O)Nc2ccccc2)c2ccccc2n1 | 0 | 24 | 0 | 5
CCCCNC(=O)CSc1nc2sc(C(=O)OCC)c(C)c2c(=O)n1Cc1ccc2c(c1)OCO2 | -1 | -7 | 1 | 3
Cc1ccc(C(=O)Nc2ccc(C)c(C)c2)cc1 | -3 | 67* | 0 | -14
CCOc1ccc(NC(=O)c2cc(OC)nc3ccccc23)cc1 | -1 | 52* | 0 | 6
CCOc1cc(CN2CCc3c(nc(N4CCCCC4)[nH]c3=O)C2)ccc1OC | 2 | -2 | 0 | -5
CCCc1ccc(Oc2c(C(F)(F)F)oc3cc(OC(C)=O)ccc3c2=O)cc1 | -3 | 83* | 0 | 10
Cc1ccc(C)c(OCC(=O)NC(C)c2ccccc2)c1 (stereo not drawn) | -2 | 9 | 0 | 12
O=C(Nc1ccc2oc(-c3cccc4c(Br)cccc34)nc2c1)c1cc([N+](=O)[O-])ccc1Cl | -2 | -6 | 0 | 15
CCOc1ccc(NC(=O)C2CCN(c3nc4ccc(OCC)cc4s3)CC2)cc1 | 1 | 12 | 0 | -3
CC(C)=C(NC(=O)c1ccccc1)C(=O)NCCc1c(C)[nH]c2ccccc12 | -1 | 13 | 0 | 4
Cc1cccc(C(=O)Nc2nc3ccc(S(C)(=O)=O)cc3s2)c1[N+](=O)[O-] | 1 | -1 | 0 | 11
Cc1nc(C)n(-c2ccc(Nc3cc(-c4nn(-c5ccccc5C#N)cc4-c4ccccc4)ccn3)cc2)n1 | -2 | 33* | 0 | 19
COCC1CCCN(Cc2c(C(=O)N3CCCN(C)CC3)nc3sccn23)C1 (stereo not drawn) | 0 | 1 | 0 | 8
CCN1CCN(CC(=O)c2cc(C)n(-c3ccc(F)cc3)c2C)CC1 | 1 | -6 | 0 | 80*
Cc1ccnc(NC(=S)NC(=O)c2cccc(Br)c2)c1 | 0 | 33* | 0 | -5
Cc1ccc(C)c(N2CCN(C(=O)C34CC5CC(C3)CC(n3nnc(C)n3)(C5)C4)CC2)c1 | -1 | 37* | 1 | 24
O=C(CSc1nc2ccccc2[nH]1)Nc1ccc(Cl)c(C(=O)O)c1 | 0 | -4 | -1 | -3
COc1ccc2c(c1)O/C(=C\c1ccc(OC(C)=O)c(OC)c1)C2=O | 3 | 43* | 0 | -11
O=C(Cc1ccc2c(c1)OCCCO2)c1ccc(O)cc1O | 2 | 61* | 0 | 3

Screens (PubChem BioAssay)
